Experimental data from PubChem BioAssay (EPA / NIEHS).
Results filed as inconclusive are left out. Calls of active or inactive are those of the source. Rule for the calls, unless noted: active = hit-call score of the fitted dose curve at least 0.9, where 1 is the maximum; inactive = score below 0.9.

Experiments:
[1] = biological target: Paired box protein Pax-6 (Homo sapiens) (UniProt P26367); assay: ATG_Pax6_CIS: Attagene CIS-FACTORIAL HepG2 Assay for human Paired Box 6 (PAX6) (AID 2282956); settings: HepG2 CIS-FACTORIAL PAX6 reporter transcription, RNA readout; actives raise or lower the signal
Sequence of Paired box protein Pax-6 (Homo sapiens) (P26367 whole entry, looked up): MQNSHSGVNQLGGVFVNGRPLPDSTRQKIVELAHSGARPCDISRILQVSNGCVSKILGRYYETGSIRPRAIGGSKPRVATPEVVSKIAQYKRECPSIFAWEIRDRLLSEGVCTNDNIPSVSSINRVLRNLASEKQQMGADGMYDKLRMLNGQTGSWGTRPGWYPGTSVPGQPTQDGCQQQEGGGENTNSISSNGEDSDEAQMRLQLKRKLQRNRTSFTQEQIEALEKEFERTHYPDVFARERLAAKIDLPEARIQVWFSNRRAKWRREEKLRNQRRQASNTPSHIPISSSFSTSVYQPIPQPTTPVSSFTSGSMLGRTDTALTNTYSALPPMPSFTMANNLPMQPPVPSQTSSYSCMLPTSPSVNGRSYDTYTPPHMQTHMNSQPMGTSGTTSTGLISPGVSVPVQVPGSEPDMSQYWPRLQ
Outline: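 Multiplexed cis-reporter HepG2 system; 24 h treatment; reporter mRNA read by RT-PCR/CE fluorescence; bidirectional fit vs DMSO.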

[2] = ATG_PXRE_CIS: Attagene CIS-FACTORIAL HepG2 Assay for human Pregnane X Receptor Element (PXRE) (AID 2282957); settings: HepG2 Attagene CIS-FACTORIAL PXRE reporter, mRNA; actives raise or lower the signal
Outline: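 HepG2 cells transiently transfected with cis-regulated multiple reporter transcription units; endogenous factor activity measured as reporter mRNA 24 h after dosing. RT-PCR, fluorescent primer extension, HpaI digestion, capillary electrophoresis; bidirectional fit versus DMSO baseline.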

[3] = ATG_PPRE_CIS: Attagene CIS-FACTORIAL HepG2 Assay for human Peroxisome Proliferator-activated Response Element (PPRE) (AID 2282958); settings: HepG2 PPRE cis-element reporter, Attagene transcription factor profiling; actives raise or lower the signal
Outline: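 Transcript-level reporter induction in transfected HepG2 cells after 24 h chemical exposure, quantified by fluorescence from RT-PCR products separated by capillary electrophoresis.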

[4] = ATG_RORE_CIS: Attagene CIS-FACTORIAL HepG2 Assay for human RAR-related Orphan Receptor Element (RORE) (AID 2282959); settings: HepG2 Attagene cis-factorial RORE reporter, mRNA; actives raise or lower the signal
Outline: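 Multiplexed reporter assay measuring mRNA induction from a cis promoter element in transiently transfected HepG2 cells after 24 h treatment. Detection via RT-PCR and capillary electrophoresis fluorescence; DMSO serves as baseline.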

[5] = ATG_Sox_CIS: Attagene CIS-FACTORIAL HepG2 Assay for human SRY-box transcription factor (SOX) (AID 2282960); settings: HepG2 Attagene cis-factorial SOX reporter, mRNA; actives raise or lower the signal
Outline: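 Cells were transfected with reporter constructs under cis-regulatory promoters, then exposed to chemicals for 24 h. Reporter transcripts were quantified by fluorescence after RT-PCR and capillary electrophoresis; activity was fitted in both directions against DMSO.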

[6] = biological target: Transcription factor Sp1 (Homo sapiens) (UniProt P08047); assay: ATG_Sp1_CIS: Attagene CIS-FACTORIAL HepG2 Assay for human Specificity Protein 1 (Sp1) (AID 2282961); settings: HepG2 Sp1 cis-reporter transcription, actives raise or lower the signal
Sequence of Transcription factor Sp1 (Homo sapiens) (P08047 whole entry, looked up): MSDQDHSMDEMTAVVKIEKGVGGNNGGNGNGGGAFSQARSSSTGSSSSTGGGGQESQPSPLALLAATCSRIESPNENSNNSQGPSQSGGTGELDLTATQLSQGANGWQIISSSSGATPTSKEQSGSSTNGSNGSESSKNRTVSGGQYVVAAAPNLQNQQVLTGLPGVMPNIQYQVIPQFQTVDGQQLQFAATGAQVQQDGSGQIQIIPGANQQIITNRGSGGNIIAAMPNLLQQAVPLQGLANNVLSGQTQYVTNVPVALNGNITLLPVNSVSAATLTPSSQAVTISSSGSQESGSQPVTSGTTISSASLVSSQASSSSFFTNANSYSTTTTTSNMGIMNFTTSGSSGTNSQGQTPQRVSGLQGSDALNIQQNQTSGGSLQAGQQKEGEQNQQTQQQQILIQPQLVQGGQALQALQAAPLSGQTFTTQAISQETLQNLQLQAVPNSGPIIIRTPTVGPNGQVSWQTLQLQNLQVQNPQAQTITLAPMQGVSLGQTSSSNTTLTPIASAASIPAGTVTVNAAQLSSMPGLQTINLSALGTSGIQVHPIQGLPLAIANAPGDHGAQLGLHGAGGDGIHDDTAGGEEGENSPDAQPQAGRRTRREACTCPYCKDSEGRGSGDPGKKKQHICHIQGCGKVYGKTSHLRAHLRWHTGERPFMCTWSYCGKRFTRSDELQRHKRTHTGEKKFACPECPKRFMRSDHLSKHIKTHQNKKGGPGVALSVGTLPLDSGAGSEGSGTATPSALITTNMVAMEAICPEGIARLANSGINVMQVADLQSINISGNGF
Outline: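 Measures mRNA induction of an Sp1-linked reporter in HepG2 cells 24 h post-dosing. Multiplexed reporters read by RT-PCR and capillary electrophoresis; DMSO serves as negative control and baseline.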

[7] = ATG_SREBP_CIS: Attagene CIS-FACTORIAL HepG2 Assay for human Sterol Regulatory Element Binding (SREBP) (AID 2282962); settings: HepG2 Attagene cis-factorial SREBP reporter, mRNA; actives raise or lower the signal
Outline: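 mRNA induction of transfected cis-promoter reporters in HepG2 cells, 24 h post-dose. Detection: RT-PCR with 6-FAM-labelled products, HpaI digest, capillary electrophoresis. DMSO served as negative control and baseline.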

[8] = biological target: Signal transducer and activator of transcription 3 (Homo sapiens) (UniProt P40763); assay: ATG_STAT3_CIS: Attagene CIS-FACTORIAL HepG2 Assay for human Signal Transducer and Activator of Transcription 3 (STAT3) (AID 2282963); settings: HepG2, Attagene cis-factorial STAT3 reporter transcription; actives raise or lower the signal
Sequence of Signal transducer and activator of transcription 3 (Homo sapiens) (P40763 whole entry, looked up): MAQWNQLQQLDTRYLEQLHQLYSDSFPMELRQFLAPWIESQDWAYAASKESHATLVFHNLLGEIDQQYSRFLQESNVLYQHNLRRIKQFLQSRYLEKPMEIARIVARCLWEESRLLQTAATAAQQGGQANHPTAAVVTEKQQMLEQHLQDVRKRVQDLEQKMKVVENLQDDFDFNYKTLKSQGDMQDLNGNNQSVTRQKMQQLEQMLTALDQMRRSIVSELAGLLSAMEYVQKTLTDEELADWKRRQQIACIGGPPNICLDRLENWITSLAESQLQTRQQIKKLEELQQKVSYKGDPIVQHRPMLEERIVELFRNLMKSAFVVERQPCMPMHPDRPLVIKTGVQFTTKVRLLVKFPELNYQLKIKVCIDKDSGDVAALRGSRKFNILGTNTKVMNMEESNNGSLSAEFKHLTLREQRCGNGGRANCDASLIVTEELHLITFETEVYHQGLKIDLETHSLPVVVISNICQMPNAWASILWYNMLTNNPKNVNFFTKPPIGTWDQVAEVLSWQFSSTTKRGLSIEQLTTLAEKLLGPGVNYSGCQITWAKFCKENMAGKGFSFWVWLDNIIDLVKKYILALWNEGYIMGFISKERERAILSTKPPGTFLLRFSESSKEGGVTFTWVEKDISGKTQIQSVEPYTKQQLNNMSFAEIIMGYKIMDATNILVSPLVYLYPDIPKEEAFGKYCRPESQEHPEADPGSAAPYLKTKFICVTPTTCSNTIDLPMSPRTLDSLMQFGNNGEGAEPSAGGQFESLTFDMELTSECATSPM
Outline: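 Values derive from bidirectional fits relative to DMSO of reporter mRNA levels, measured by RT-PCR with capillary electrophoresis, in HepG2 cells carrying transiently transfected cis-regulated reporter units and exposed 24 h.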

[9] = ATG_TA_CIS: Attagene CIS-FACTORIAL HepG2 Assay for human TA Basal Promoter (AID 2282964); settings: HepG2 Attagene CIS-factorial TA basal promoter reporter; actives raise or lower the signal
Outline: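 HepG2 cells transiently transfected with multiplexed cis-promoter reporter units, dosed 24 h. Reporter mRNA measured by RT-PCR, 6-FAM labelling, HpaI digestion and capillary electrophoresis; bidirectional fit versus DMSO baseline, serving as background control.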

[10] = ATG_TCF_b_cat_CIS: Attagene CIS-FACTORIAL HepG2 Assay for human T-Cell-Factor with beta-catenin (TCF/b-cat) (AID 2282965); settings: HepG2 TCF/beta-catenin cis-reporter transcription, actives raise or lower the signal
Outline: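 HepG2, transient MRTU transfection, cis-element-driven reporters (endogenous TFs). 24 h compound exposure. Readout: reporter mRNA by RT-PCR + 6-FAM primer extension, HpaI digest, capillary electrophoresis. Gain/loss fit vs DMSO baseline.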

[11] = ATG_TAL_CIS: Attagene CIS-FACTORIAL HepG2 Assay for human TAL Basal Promoter (AID 2282966); settings: HepG2 Attagene cis-factorial TAL promoter reporter; actives raise or lower the signal;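 note: background control endpoint measuring basal TAL promoter reporter mRNA not a specific factor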
Outline: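 HepG2 cells were transiently transfected with promoter-driven multiplexed reporter units and dosed for 24 h. Reporter mRNA was measured by RT-PCR with capillary electrophoresis fluorescence; bidirectional fits used DMSO as baseline, serving as a background control.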

[12] = ATG_TGFb_CIS: Attagene CIS-FACTORIAL HepG2 Assay for human Transforming Growth Factor (TGF) (AID 2282967); settings: HepG2 Attagene CIS TGFb reporter, mRNA transcription; actives raise or lower the signal
Outline: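 HepG2 cells transiently transfected with cis-promoter-driven multiplexed reporter units; 24 h compound exposure. Reporter mRNA measured by RT-PCR, 6-FAM labeling, HpaI digestion and capillary electrophoresis; bidirectional fit versus DMSO baseline.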

[13] = ATG_VDRE_CIS: Attagene CIS-FACTORIAL HepG2 Assay for human Vitamin D Receptor Element (VDRE) (AID 2282968); settings: HepG2 VDRE cis-reporter transcription, actives raise or lower the signal
Outline: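 Cell-based multiplexed reporter format in human liver HepG2 cells, 24 h post-dose. Fluorescence from capillary electrophoresis of reporter cDNA gives the signal, with DMSO as negative control and baseline.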

[14] = biological target: Steroid hormone receptor ERR1 (Homo sapiens) (UniProt P11474); assay: ATG_ERRa_TRANS: Attagene TRANS-FACTORIAL HepG2 Assay for human Estrogen-Related Receptor alpha (ERRa) (AID 2282971; active = hit-call score of the fitted dose curve at least 0.9, where 1 is the maximum); settings: HepG2 Attagene TRANS reporter, ERRa transactivation
Sequence of Steroid hormone receptor ERR1 (Homo sapiens) (P11474 whole entry, looked up, the tested form may be a part): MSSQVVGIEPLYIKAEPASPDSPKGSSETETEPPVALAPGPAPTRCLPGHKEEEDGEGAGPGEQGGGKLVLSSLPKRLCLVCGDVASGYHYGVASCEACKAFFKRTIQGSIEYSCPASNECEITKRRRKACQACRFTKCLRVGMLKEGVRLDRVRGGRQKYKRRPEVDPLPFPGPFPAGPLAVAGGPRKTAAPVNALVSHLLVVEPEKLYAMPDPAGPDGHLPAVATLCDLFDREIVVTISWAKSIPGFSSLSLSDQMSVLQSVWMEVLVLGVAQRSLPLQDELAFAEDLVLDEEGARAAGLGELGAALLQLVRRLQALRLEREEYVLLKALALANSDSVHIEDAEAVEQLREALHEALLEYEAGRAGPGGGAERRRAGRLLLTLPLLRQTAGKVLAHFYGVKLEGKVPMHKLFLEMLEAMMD
Outline: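 HepG2 cells transiently transfected with multiplexed GAL4-UAS reporter units reading chimeric ERRa-Gal4 activity; 24 h compound exposure. Reporter mRNA measured by RT-PCR, 6-FAM labelling, HpaI digest and capillary electrophoresis; gain of signal fitted versus DMSO baseline.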

[15] = biological target: X-box-binding protein 1 (Homo sapiens) (UniProt P17861); assay: ATG_Xbp1_CIS: Attagene CIS-FACTORIAL HepG2 Assay for human X-box Binding Protein 1 (XBP1) (AID 2282972); settings: HepG2 XBP1 cis-element reporter, Attagene multiplex; actives raise or lower the signal
Sequence of X-box-binding protein 1 (Homo sapiens) (P17861 whole entry, looked up, the tested form may be a part): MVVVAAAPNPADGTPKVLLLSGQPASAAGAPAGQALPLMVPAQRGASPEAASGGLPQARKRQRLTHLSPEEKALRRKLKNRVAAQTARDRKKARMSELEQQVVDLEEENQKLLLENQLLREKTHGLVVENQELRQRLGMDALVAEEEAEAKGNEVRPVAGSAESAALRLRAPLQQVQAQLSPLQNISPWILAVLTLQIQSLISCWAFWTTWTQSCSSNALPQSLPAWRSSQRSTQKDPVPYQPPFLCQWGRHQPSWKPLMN
Outline: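 Fluorescence-labelled cDNA fragments from reporter transcripts, separated by capillary electrophoresis, give the signal. Source: HepG2 cells transfected with promoter-driven reporter units, harvested 24 h post-dose. DMSO served as reference for bidirectional curve fitting.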

[16] = ATG_GAL4_TRANS: Attagene TRANS-FACTORIAL HepG2 Assay for GAL4 (Internal Marker) (AID 2282976; active = hit-call score of the fitted dose curve at least 0.9, where 1 is the maximum); settings: HepG2 Attagene TRANS GAL4 internal marker reporter
Outline: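 HepG2 cells transiently transfected with multiplexed GAL4-UAS reporter constructs were dosed for 24 h. Reporter mRNA was measured by RT-PCR, 6-FAM primer extension, HpaI digestion and capillary electrophoresis, and gain of signal was fitted relative to DMSO.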

[17] = biological target: Estrogen-related receptor gamma (Homo sapiens) (UniProt P62508); assay: ATG_ERRg_TRANS: Attagene TRANS-FACTORIAL HepG2 Assay for human Estrogen-Related Receptor gamma (ERRg) (AID 2282977; active = hit-call score of the fitted dose curve at least 0.9, where 1 is the maximum;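 note: hits increase reporter signal over DMSO so potencies reflect activators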); settings: HepG2 Attagene TRANS reporter, ERRg transactivation
Sequence of Estrogen-related receptor gamma (Homo sapiens) (P62508 whole entry, looked up, the tested form may be a part): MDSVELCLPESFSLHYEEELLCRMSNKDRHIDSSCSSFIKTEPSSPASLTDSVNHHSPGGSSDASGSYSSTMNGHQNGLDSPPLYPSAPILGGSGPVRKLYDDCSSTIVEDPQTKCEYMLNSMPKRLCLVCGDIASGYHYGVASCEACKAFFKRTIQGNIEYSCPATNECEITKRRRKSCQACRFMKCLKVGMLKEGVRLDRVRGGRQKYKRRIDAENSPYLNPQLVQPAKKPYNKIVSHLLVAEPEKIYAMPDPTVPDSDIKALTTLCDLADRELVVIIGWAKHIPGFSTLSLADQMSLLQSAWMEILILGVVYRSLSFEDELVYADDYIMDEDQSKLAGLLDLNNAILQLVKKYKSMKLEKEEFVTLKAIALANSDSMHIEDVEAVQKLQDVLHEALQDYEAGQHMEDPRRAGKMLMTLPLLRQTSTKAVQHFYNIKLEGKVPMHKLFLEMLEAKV
Outline: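 Transient HepG2 transfectants, 24 h compound exposure, GAL4-UAS reporter mRNA by RT-PCR/6-FAM labelling/capillary electrophoresis; positive direction vs DMSO.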

[18] = biological target: Nuclear receptor subfamily 1 group I member 3 (Homo sapiens) (UniProt Q14994); assay: ATG_CAR_TRANS: Attagene TRANS-FACTORIAL HepG2 Assay for human Constitutive Androstane Receptor (CAR) (AID 2282969; active = hit-call score of the fitted dose curve at least 0.9, where 1 is the maximum;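 note: activators raise reporter mRNA above DMSO so AC50 marks induction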); settings: HepG2 Attagene TRANS-FACTORIAL CAR reporter
Sequence of Nuclear receptor subfamily 1 group I member 3 (Homo sapiens) (Q14994 whole entry, looked up, the tested form may be a part): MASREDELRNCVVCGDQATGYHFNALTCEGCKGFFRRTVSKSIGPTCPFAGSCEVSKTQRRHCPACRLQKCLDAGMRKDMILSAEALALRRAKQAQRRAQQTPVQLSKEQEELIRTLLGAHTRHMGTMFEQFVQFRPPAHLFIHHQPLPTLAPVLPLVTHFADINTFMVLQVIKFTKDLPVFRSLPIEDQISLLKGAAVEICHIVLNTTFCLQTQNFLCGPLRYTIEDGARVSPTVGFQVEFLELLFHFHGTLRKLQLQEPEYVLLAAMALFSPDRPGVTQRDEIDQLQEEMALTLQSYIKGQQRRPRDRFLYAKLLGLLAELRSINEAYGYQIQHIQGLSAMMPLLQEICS
Outline: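 HepG2 cells transiently transfected with GAL4-UAS reporter units; TRANS format reads activity of exogenous chimeric NR-Gal4 protein. After 24 h dosing, reporter mRNA quantified by RT-PCR, 6-FAM labelling and capillary electrophoresis; gain of signal fitted against DMSO.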

[19] = ATG_M_19_TRANS: Attagene TRANS-FACTORIAL HepG2 Assay for M19 Transcription Factor (Internal Marker) (AID 2282974; active = hit-call score of the fitted dose curve at least 0.9, where 1 is the maximum); settings: HepG2 Attagene TRANS-FACTORIAL M19 internal marker reporter
Outline: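 After transfection of HepG2 with GAL4-UAS-driven reporter constructs, cells are dosed for 24 h. Total RNA is reverse-transcribed, reporter sequences PCR-amplified and labelled, then HpaI-digested and sized by capillary electrophoresis.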

With `CN1C(=O)c2ccccc2C1=O` the outcome [1] was “inactive”, the outcome [2] was “inactive” and the outcome [3] was “inactive”. For the same compound, the outcome [4] was “inactive”, the outcome [5] was “inactive” and the outcome [6] was “inactive”. The outcome [7] was “inactive”, the outcome [8] was “inactive” and the outcome [9] was “inactive”. The outcome [10] was “inactive”, the outcome [11] was “inactive” and the outcome [12] was “inactive”. For the same compound, the outcome [13] was “inactive”, the outcome [14] was “inactive” and the outcome [15] was “inactive”. For the same compound, the outcome [16] was “inactive” and the outcome [17] was “inactive”.

With `ON=C1CCCCC1` the outcome [1] was “inactive”, the outcome [2] was “inactive” and the outcome [3] was “inactive”. For the same compound, the outcome [4] was “inactive”, the outcome [5] was “inactive” and the outcome [6] was “inactive”. For the same compound, the outcome [7] was “inactive”, the outcome [8] was “inactive” and the outcome [9] was “inactive”. The outcome [10] was “inactive”, the outcome [11] was “inactive” and the outcome [12] was “inactive”. For the same compound, the outcome [13] was “inactive”, the outcome [18] was “inactive” and the outcome [14] was “inactive”. For the same compound, the outcome [15] was “inactive” and the outcome [16] was “inactive”.

For `Cc1ccc(-c2ccccc2)cc1`, the outcome [1] was “inactive”, the AC50 [2] was 27.3 µM (active) and the outcome [3] was “inactive”. The outcome [4] was “inactive”, the outcome [5] was “inactive” and the outcome [6] was “inactive”. The outcome [7] was “inactive”, the outcome [8] was “inactive” and the outcome [9] was “inactive”. The outcome [10] was “inactive”, the outcome [11] was “inactive” and the outcome [12] was “inactive”. For the same compound, the outcome [13] was “inactive” and the outcome [15] was “inactive”.

For `CC(C)(C)C1=CC(=O)C(C(C)(C)C)=CC1=O`, the AC50 [1] was 61.5 µM (active), the AC50 [2] was 1.29 µM (active) and the AC50 [3] was 13.4 µM (active). For the same compound, the outcome [4] was “inactive”, the outcome [5] was “inactive” and the outcome [6] was “inactive”. For the same compound, the AC50 [7] was 25.7 µM (active), the outcome [8] was “inactive” and the outcome [9] was “inactive”. The AC50 [10] was 50 µM (active), the outcome [11] was “inactive” and the outcome [12] was “inactive”. The AC50 [13] was 19.7 µM (active), the AC50 [18] was 20.1 µM (active) and the outcome [17] was “inactive”.

For `CCC(C)=O`, the outcome [1] was “inactive”, the outcome [2] was “inactive” and the outcome [3] was “inactive”. The outcome [4] was “inactive”, the outcome [5] was “inactive” and the outcome [6] was “inactive”. For the same compound, the outcome [7] was “inactive”, the outcome [8] was “inactive” and the outcome [9] was “inactive”. The outcome [10] was “inactive”, the outcome [11] was “inactive” and the outcome [12] was “inactive”. The outcome [13] was “inactive”, the outcome [15] was “inactive” and the outcome [16] was “inactive”. The outcome [17] was “inactive”.

With `OCCc1ccccc1` the outcome [1] was “inactive”, the outcome [2] was “inactive” and the outcome [3] was “inactive”. The outcome [4] was “inactive”, the outcome [5] was “inactive” and the outcome [6] was “inactive”. For the same compound, the outcome [7] was “inactive”, the outcome [8] was “inactive” and the outcome [9] was “inactive”. For the same compound, the outcome [10] was “inactive”, the outcome [11] was “inactive” and the outcome [12] was “inactive”.

For `C=C(C)C(=O)OCCOC1CC2CC1C1C=CCC21` (stereo not drawn), the outcome [1] was “inactive”, the outcome [2] was “inactive” and the outcome [3] was “inactive”. The outcome [4] was “inactive”, the outcome [5] was “inactive” and the outcome [6] was “inactive”. For the same compound, the outcome [7] was “inactive”, the outcome [8] was “inactive” and the outcome [9] was “inactive”. For the same compound, the outcome [10] was “inactive”, the outcome [11] was “inactive” and the outcome [12] was “inactive”. The outcome [13] was “inactive”, the outcome [14] was “inactive” and the outcome [15] was “inactive”. For the same compound, the outcome [16] was “inactive”.

With `COC(CC(C)CCCC(C)(C)O)OC` (stereo not drawn) the outcome [1] was “inactive”, the outcome [2] was “inactive” and the outcome [3] was “inactive”. The outcome [4] was “inactive”, the outcome [5] was “inactive” and the outcome [6] was “inactive”. The outcome [7] was “inactive”, the outcome [8] was “inactive” and the outcome [9] was “inactive”. For the same compound, the outcome [10] was “inactive”, the outcome [11] was “inactive” and the outcome [12] was “inactive”. For the same compound, the outcome [13] was “inactive”, the outcome [15] was “inactive” and the outcome [19] was “inactive”. The outcome [16] was “inactive”.
